# Screening data as filed in PubChem.
# Shown are actives, neighbours in structure and some others; about 3.1% of the full set was active somewhere.
# PNC assembly inh: inhibitors of perinucleolar compartment assembly. AID 2417. PC3M PTB-GFP, PNC prevalence imaging, 16 h; stronger effect = lower value. activity change (PNC), negative = inhibition, % at 10 µM. 3.1% of 140,000 active;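 active = readout at or below -70, meaning at least 70% loss of cells showing the perinucleolar compartment, a nuclear body marking cancer cells; inconclusive = readout between -30 and a set limit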;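 also: plate controls were DMSO wells for no effect and camptothecin positive control wells for full effect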
#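 Read-out is percentage of cells bearing a perinucleolar compartment, from automated 20x imaging of fixed, Hoechst-stained PC3M PTB-GFP cells. Cells were seeded 4 h, then exposed 16 h to compound (23 nl of library stock) in duplicate plates.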
# ALOX15B inhib: inhibitors of human 15-lipoxygenase 2 (ALOX15B); O15296; purified 15hLO-2, xylenol orange hydroperoxide absorbance; Potency, µM (top dose mostly 57.1 µM), inactives show at the top dose activity change, negative = inhibition, hits mostly inhibitors; 0.56% of 110,000 active; AID 881; also: potency is read from the fitted curve at half-maximal effect; nearly all actives have a fitted effect of over 60% in size
# Target sequence (O15296 whole entry, looked up): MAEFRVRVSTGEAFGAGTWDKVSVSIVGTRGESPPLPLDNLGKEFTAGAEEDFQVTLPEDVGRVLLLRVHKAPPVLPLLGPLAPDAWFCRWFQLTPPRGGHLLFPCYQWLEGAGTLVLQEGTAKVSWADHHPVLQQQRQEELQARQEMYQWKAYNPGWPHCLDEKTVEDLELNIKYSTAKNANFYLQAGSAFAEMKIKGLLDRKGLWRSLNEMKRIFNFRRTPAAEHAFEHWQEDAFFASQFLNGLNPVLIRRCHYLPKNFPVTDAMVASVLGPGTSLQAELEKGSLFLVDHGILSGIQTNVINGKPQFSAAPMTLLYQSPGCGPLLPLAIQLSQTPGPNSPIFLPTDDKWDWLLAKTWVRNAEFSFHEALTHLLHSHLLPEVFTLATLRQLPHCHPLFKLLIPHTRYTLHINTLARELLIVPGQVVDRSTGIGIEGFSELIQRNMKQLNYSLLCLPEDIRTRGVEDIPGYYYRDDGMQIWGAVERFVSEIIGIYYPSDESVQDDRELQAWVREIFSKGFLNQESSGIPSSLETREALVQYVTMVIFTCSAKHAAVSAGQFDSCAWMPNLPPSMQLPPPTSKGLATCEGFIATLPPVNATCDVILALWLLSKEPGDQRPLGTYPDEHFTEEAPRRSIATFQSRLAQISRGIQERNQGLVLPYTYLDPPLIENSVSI
#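 Read-out: hydroperoxide product oxidises ferrous iron, measured as xylenol orange complex via the 573-to-405 nm absorbance ratio after 30 min. Reaction: 50 nM enzyme, 15 min compound preincubation, 45 uM arachidonic acid, 90 min RT, Hepes pH 7.5 with Triton X-100.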
# 12-hLO inh: inhibitors of human 12-lipoxygenase (ALOX12). purified 12-hLO, xylenol orange hydroperoxide absorbance. 0.12% of 150,000 active. AID 1452. P18054. Potency, µM (doses to about 57.1 µM), for inactives: at the top dose activity change, negative = inhibition, usual class: inhibitors; also: potency is read from the fitted curve at half-maximal effect; nearly all actives have a fitted effect of over 55% in size
#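 Xylenol orange chromogenic assay: hydroperoxide from 12hLO oxidises Fe(II), giving red-shifted Fe(III)-XO absorbance. Conditions: 150 nM enzyme, 40 uM arachidonic acid, 25 mM Hepes pH 7.0, 0.01% Triton X-100, 30 min, room temperature.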
# Starred values were filed as active, the others as inactive; ? = inconclusive; / = no result shown; [ ] = remark or other dose. Unless noted, calls follow the shape of the dose curve; as a rule, active = well fitted curve in the direction sought with a large enough effect; inconclusive = small, poorly fitted or top-dose-only effect, or another doubt; inactive = no such curve, though single readings can be large; an effect the other way counts as inactive or inconclusive. Unless noted, % is scaled to controls: 0 for no effect and ±100 for the full control effect.
SMILES,PNC assembly inh,ALOX15B inhib,12-hLO inh
CCN=c1scc(-c2ccccc2)n1/N=C/c1ccccn1,-125*,/,3%
CCNc1ncc2nc(CCc3ccccc3)c(=O)n(C3CC3)c2n1,/,13%,/
CC(=O)N1CCN(C2=NC(=O)C(=C3CCCCC3)S2)CC1,-100*,/,-1%
O=C(O)[C@@H]1CCCN1Cc1cc2ccccc2c2ccccc12,/,-6%[11.4 µM],3%[11.4 µM]
C[C@H]1[C@H](O)[C@@H](C)C=CC=CC=CC=CC=CC=CC=C[C@H](O[C@@H]2O[C@@H](C)[C@H](O)[C@@H](N)[C@@H]2O)C[C@@H]2O[C@](O)(C[C@@H](O)C[C@@H](O)[C@@H](O)CC[C@@H](O)C[C@@H](O)CC(=O)O[C@H]1C)C[C@H](O)[C@H]2C(=O)O,/,3%[11.4 µM],-18%[11.4 µM]
N#Cc1cn(-c2ccccc2)nc1-c1ccc2c(c1)OCCO2,-100*,-7%,0%
NC(Cc1ccccc1)(C(=O)O)C(=O)O,/,0%[11.4 µM],-2%[11.4 µM]
Nc1c2ccccc2nc2c(O)cccc12,/,0%[25.6 µM],2%[25.6 µM]
C=C(C)C(=O)OCCCCCCCCCC,/,3%,-2%
COc1ccc(CCNC(=O)c2cccnc2)cc1OC,21,-2%,-4%
O=C(CN1C(=O)CSc2ccccc21)N1CCc2ccccc21,-90*,0%,0%
O=C(c1cc(C(F)(F)F)cc(C(F)(F)F)c1)N1CCC2(CC1)CN(Cc1ccccc1)C2,/,6%,0%
S=C(NCc1ccco1)Nc1cccc(Cl)c1,-21,-13%,-5%
O=S(=O)(O)[C@@H](c1ccccc1)[C@@H](O)c1ccccc1,/,-4%[11.4 µM],-6%[11.4 µM]
O=C(CSc1nnc(-c2cccnc2)o1)Oc1ccccc1,-25,0%,-3%
O=C(CCN1C(=O)c2ccccc2C1=O)N1CCN(Cc2ccccc2)CC1,?,/,1%
CC1CCN(CCCCOc2ccccc2Br)CC1,-28,/,2%
Cc1ccccc1CN1CCNC(=O)C1CC(=O)O (centres undefined),-84*,-12%,-1%
O=S(=O)(NCCNC/C=C\c1ccc(Br)cc1)c1cccc2cnccc12,/,46%,-9%
CCCCn1nc(NC(=O)c2cccs2)c2cc3cc(OC)ccc3nc21,?,7%,-7%
COc1ccc(CCNC(=O)CN(C)S(=O)(=O)c2cccs2)cc1OC,23,4%,0%
COc1ccc(C(=O)N2CCC[C@@]3(CCN(c4ccccn4)C3)C2)cc1,/,5%,1%
O=C(NCc1ccco1)C(c1cccs1)N(C(=O)C1COc2ccccc2O1)c1cccc(O)c1 (centres undefined),-116*,-21%,-8%
COc1ccc(NC(=O)N2CC[C@@]3(CCCN(C(=O)c4cccc(F)c4)C3)C2)cc1,/,-3%,1%
CC(=O)NCCNc1ccc([N+](=O)[O-])cn1,30,/,1%
SMILES,PNC assembly inh,ALOX15B inhib,12-hLO inh
O=C(O)CC[C@@H](C(=O)O)N1C(=O)[C@@H]2[C@@H]3CC[C@H](C3)[C@@H]2C1=O,/,-4%[11.4 µM],5%[11.4 µM]
c1nnc(NC2=NCCC2)s1,-111*,1%,1%
Cc1csc(NC(=O)C2C3C=CC(C3)C2C(=O)O)n1 (centres undefined),-27,-1%,8%
O=c1c(-c2ccc(O[C@@H]3O[C@H](CO)[C@@H](O)[C@H](O)[C@H]3O)cc2)coc2cc(O)cc(O)c12,/,-2%,-3%
N#C/C(=C\c1ccc(O)c(O)c1)C(=O)NCCCc1ccccc1,8,?,?
Clc1ccccc1-c1nc(NC2CCNCC2)c2ccccc2n1,/,5%,/
O=C(O)CSc1nnc(-c2ccccc2)o1,10,5%,0%
O=C(Nc1cccc(F)c1)N1CC[C@@]2(CCCN(C(=O)c3ccncc3)C2)C1,/,3%,2%
O=C(c1cc(C(F)(F)F)cc(C(F)(F)F)c1)N1CCC[C@@]2(CCN(Cc3ccccc3)C2)C1,/,41%,-1%
O=c1c(O)c(-c2ccccc2)oc2ccc3occc3c12,/,-6%,-2%
CCOC(=O)CNC(=O)CSc1ncnc2c1nnn2-c1ccc(F)cc1,-100*,/,4%
O=C(c1csnn1)N1CCC2(CC1)CCN(c1ccccc1)CC2,/,-4%,-1%
CC(C)(CO)[C@H](O)C(=O)NCCC(=O)O,/,12%[25.6 µM],0%[25.6 µM]
O=c1c2ccccc2nc(SCc2cc([N+](=O)[O-])cc3c2OCOC3)n1-c1ccccc1,-92*,/,-3%
CCCCc1nc2ccccc2c(NC(=O)CN2CCCC2)c1CCC,-100*,/,-6%
CCOC(=O)C1CCCN(Cc2c(Cl)cccc2Cl)C1 (centres undefined),?,-13%,-8%
Cc1oncc1C(=O)Nc1ccc(C(F)(F)F)cc1,?,0%,-9%
CCOc1ccccc1NC(=S)Nc1ncccc1C,14,/,20µM*
Cc1nc(C)n(CC(O)COc2ccc3c(c2)CCC3)n1 (centres undefined),?,0%,0%
O=C(O)c1ccccc1NS(=O)(=O)c1ccccc1F,/,/,0%
CC[n+]1ccc(C[n+]2ccccc2)c2ccccc21,-82*,/,?
O=C(Nc1ccccc1C(=O)NCc1ccco1)c1ccccc1,?,5%,0%
Cc1nc(-c2ccccc2)sc1C(=O)/C=C/c1ccc(Cl)cc1,29,-1%,10%
CC(=O)c1cc(F)c(N2CCN(C(=O)COc3ccc(F)cc3)CC2)cc1C,-100*,/,-1%
CCC(C)NC(=O)C1CCC(=O)N(c2cc(OC)c(OC)c(OC)c2)C1c1ccc(OC)cc1 (centres undefined),-100*,/,4%
SMILES,PNC assembly inh,ALOX15B inhib,12-hLO inh
O=C(O)CNc1ccc(C(=O)O)cc1,/,-4%[11.4 µM],-2%[11.4 µM]
COc1ccc(C2=NN3C(=O)c4c(ccc(OC)c4OC)C3C2)cc1 (centres undefined),13,3%[11.4 µM],1%
CCCCNC(=O)c1onc(CSc2ccccc2C)c1C(=O)O,65,6%,2%
COc1ccc(NC(=O)N2CCC3(CC2)CCN(S(C)(=O)=O)CC3)cc1,/,10%,-1%
O=C1c2cccc3c(O)ccc(c23)C(=O)N1Cc1ccccc1,-90*,-12%,-3%
CCN(c1ccccc1)S(=O)(=O)c1ccc(Cl)c(C(=O)NCCc2ccc(OC)cc2)c1,30,/,-7%
CCc1cccc(NS(=O)(=O)c2c(C)n[nH]c2C)c1,-100*,/,1%
